According to ChEMBL document CHEMBL1157539, “Thousands of chemical starting points for antimalarial lead identification” (Nature, 2010):

Legend:
Type in all cases: functional
Plasmodium falciparum [1] = experiment: GSK_TCMDC: Inhibition of Plasmodium falciparum 3D7 in whole red blood cells, using parasite LDH activity as an index of growth. Test compounds present at 2uM
Plasmodium falciparum [2] = experiment: GSK_TCMDC: Inhibition of Plasmodium falciparum Dd2 in whole red blood cells, using parasite LDH activity as an index of growth. Test compounds present at 2uM
HepG2 = experiment: GSK_TCMDC: Percent inhibition of human HepG2 cell line. Test compounds present at 10uM.

## c1ccc(Nc2nc(-c3ccccn3)cs2)nc1
Plasmodium falciparum [1]
  Inhibition: 87%
Plasmodium falciparum [2]
  Inhibition: 93%
HepG2
  Inhibition: 45%

## O=C(NC1CCN(Cc2ccccc2)CC1)c1ccc(-c2nc3cc(Cl)c(F)cc3[nH]2)cc1
Plasmodium falciparum [1]
  Inhibition: 100%
Plasmodium falciparum [2]
  Inhibition: 100%
HepG2
  Inhibition: 13%

## CCCCOC(=O)NCCCC[C@H](NC(=O)OC(C)(C)C)C(=O)N[C@H](C(=O)OC(c1ccccc1)c1ccccc1)[C@H]1O[C@@H](n2ccc(=O)[nH]c2=O)[C@@H]2OC(C)(C)O[C@@H]21
Plasmodium falciparum [1]
  Inhibition: 87%
Plasmodium falciparum [2]
  Inhibition: 65%
HepG2
  Inhibition: 7%

## COc1ccc(NC(=O)C2c3ccccc3C(=O)N(C3CCCC3)C2c2cccs2)cc1 (stereo not drawn)
Plasmodium falciparum [1]
  Inhibition: 93%
Plasmodium falciparum [2]
  Inhibition: 75%
HepG2
  Inhibition: 0%

## Cc1cccc(-c2ccc(NC(=O)C3CCN(Cc4cccc(O)c4)CC3)cc2)c1
Plasmodium falciparum [1]
  Inhibition: 92%
Plasmodium falciparum [2]
  Inhibition: 64%
HepG2
  Inhibition: 21%

## Cc1ccc(CNC(=N)NC(=O)c2nc(Cl)c(NCc3ccc(Cl)cc3)nc2N)c(C)c1
Plasmodium falciparum [1]
  Inhibition: 100%
Plasmodium falciparum [2]
  Inhibition: 100%
HepG2
  Inhibition: 28%

## CN(C)CCN1CCN(Cc2ccc(-c3cccc(-c4nc5ccccc5[nH]4)c3)cc2)CC1.O=C(O)C(F)(F)F
Plasmodium falciparum [1]
  Inhibition: 100%
Plasmodium falciparum [2]
  Inhibition: 100%
HepG2
  Inhibition: 25%

## O=C(O)C(=O)O.c1ccc(C2CCC(N3CCC(N4CCCC4)CC3)CC2)cc1 (stereo not drawn)
Plasmodium falciparum [1]
  Inhibition: 100%
Plasmodium falciparum [2]
  Inhibition: 46%
HepG2
  Inhibition: 9%

## CN(CC(=O)Nc1ccc(F)c(F)c1F)c1ncnc2sc(-c3ccccc3)cc12
Plasmodium falciparum [1]
  Inhibition: 95%
Plasmodium falciparum [2]
  Inhibition: 34%
HepG2
  Inhibition: 0%

## N#CC(c1cccc(Cl)c1)c1ccc2c(C(F)(F)F)cc(C(F)(F)F)nc2n1 (stereo not drawn)
Plasmodium falciparum [1]
  Inhibition: 96%
Plasmodium falciparum [2]
  Inhibition: 97%
HepG2
  Inhibition: 52%

## COC(=O)Nc1nc2cc3c(cc2s1)OCCO3
Plasmodium falciparum [1]
  Inhibition: 99%
Plasmodium falciparum [2]
  Inhibition: 0%
HepG2
  Inhibition: 0%

## N#Cc1ccc(CN2CCCN(Cc3cccc(NC(=O)c4ccc(-c5ccccc5)cc4)c3)CC2)cc1.O=C(O)C(F)(F)F
Plasmodium falciparum [1]
  Inhibition: 88%
Plasmodium falciparum [2]
  Inhibition: 12%
HepG2
  Inhibition: 33%

## CC(C)CCN1C(=O)C(NC(=O)Oc2ccccc2)C(=O)N(CC23CC4CC(CC(C4)C2)C3)c2ccccc21 (stereo not drawn)
Plasmodium falciparum [1]
  Inhibition: 95%
Plasmodium falciparum [2]
  Inhibition: 4%
HepG2
  Inhibition: 3%

## CCN(CCCN1CCCCC1)c1cc(C)nc(Nc2ccc(C)cc2Br)n1.O=C(O)C(F)(F)F
Plasmodium falciparum [1]
  Inhibition: 95%
Plasmodium falciparum [2]
  Inhibition: 27%
HepG2
  Inhibition: 49%

## CCS(=O)(=O)Nc1ccc2[nH]cc(C3CCN(CCC4CCN(C(=O)/C=C/c5ccc(Cl)c(Cl)c5)CC4)CC3)c2c1
Plasmodium falciparum [1]
  Inhibition: 99%
Plasmodium falciparum [2]
  Inhibition: 94%
HepG2
  Inhibition: 34%

## C[C@H](NC(=O)[C@H](CCCCNC(=O)OC(C)(C)C)NC(=O)OC(C)(C)c1ccc(-c2ccccc2)cc1)C(=O)OCc1ccccc1
Plasmodium falciparum [1]
  Inhibition: 97%
Plasmodium falciparum [2]
  Inhibition: 1%
HepG2
  Inhibition: 4%

## N#Cc1ccc(CN2CCC(Oc3ccc(NC(=O)c4ccsc4)cc3Cl)C2)cc1.O=C(O)C(F)(F)F (stereo not drawn)
Plasmodium falciparum [1]
  Inhibition: 88%
Plasmodium falciparum [2]
  Inhibition: 79%
HepG2
  Inhibition: 29%

## CCN(CC)CCN(Cc1ccc(-c2ccc(C(F)(F)F)cc2)cc1)C(=O)Cn1c(CCc2cccc(F)c2F)nc(=O)c2ccccc21.O=C(O)C(O)C(O)C(=O)O
Plasmodium falciparum [1]
  Inhibition: 97%
Plasmodium falciparum [2]
  Inhibition: 60%
HepG2
  Inhibition: 49%

## Cc1ccc2[nH]c3c(NCCN(C)C)ncnc3c2c1
Plasmodium falciparum [1]
  Inhibition: 99%
Plasmodium falciparum [2]
  Inhibition: 5%
HepG2
  Inhibition: 9%

## COc1ccc2c(c1)CCCC2NCCCCNC(=O)c1ccc(NC(=O)c2ccc(Cl)cc2)cc1 (stereo not drawn)
Plasmodium falciparum [1]
  Inhibition: 100%
Plasmodium falciparum [2]
  Inhibition: 49%
HepG2
  Inhibition: 27%

## Cc1ccnc(NC(c2cccc(Cl)c2Cl)c2ccc3cccnc3c2O)c1 (stereo not drawn)
Plasmodium falciparum [1]
  Inhibition: 86%
Plasmodium falciparum [2]
  Inhibition: 38%
HepG2
  Inhibition: 46%

## COc1cc(C(=O)N2CCOC(CCN3CCC(c4ccc(Cl)cc4)CC3)(c3ccc(Cl)c(Cl)c3)C2)cc(OC)c1OC (stereo not drawn)
Plasmodium falciparum [1]
  Inhibition: 91%
Plasmodium falciparum [2]
  Inhibition: 80%
HepG2
  Inhibition: 44%

## CN(C)S(=O)(=O)c1ccc(N2C(=O)C3C(C2=O)C2(c4ccccc4)C(=O)C3(c3ccccc3)C(c3ccccc3)=C2c2ccccc2)cc1 (stereo not drawn)
Plasmodium falciparum [1]
  Inhibition: 92%
Plasmodium falciparum [2]
  Inhibition: 63%
HepG2
  Inhibition: 0%

## O=C(O)C(F)(F)F.c1cc(CNCC2CCN(CC3CCCCC3)CC2)cc(-n2ccnc2)c1
Plasmodium falciparum [1]
  Inhibition: 100%
Plasmodium falciparum [2]
  Inhibition: 99%
HepG2
  Inhibition: 18%

## CCN(C(=O)CSc1cc(C)c2cc(C)cc(C)c2n1)C1CCS(=O)(=O)C1 (stereo not drawn)
Plasmodium falciparum [1]
  Inhibition: 97%
Plasmodium falciparum [2]
  Inhibition: 82%
HepG2
  Inhibition: 5%

## COc1ccc(NC(=O)[C@H](CC(C)C)Nc2cc(C)nc(NCCOc3ccccc3)n2)cc1.O=C(O)C(F)(F)F
Plasmodium falciparum [1]
  Inhibition: 100%
Plasmodium falciparum [2]
  Inhibition: 65%
HepG2
  Inhibition: 0%
